This note sets out measurements from PubChem BioAssay AID1376 (SRMLSC, 2008).

The structures appear in SMILES notation. Out of some 220,000 compounds screened, about 530 (0.24%) were called active. No stated cut-off is given here; in the data, active means inhibition above about 13%; inconclusive means no clear call, values can overlap the other calls; inactive means below that. This excerpt belongs to a sample that is enriched for actives. Results with a measured potency or affinity are listed apart.

Chain of Bifunctional protein GlmU (Mycobacterium tuberculosis (strain ATCC 25618 / H37Rv)) (P9WMN3 whole entry, looked up): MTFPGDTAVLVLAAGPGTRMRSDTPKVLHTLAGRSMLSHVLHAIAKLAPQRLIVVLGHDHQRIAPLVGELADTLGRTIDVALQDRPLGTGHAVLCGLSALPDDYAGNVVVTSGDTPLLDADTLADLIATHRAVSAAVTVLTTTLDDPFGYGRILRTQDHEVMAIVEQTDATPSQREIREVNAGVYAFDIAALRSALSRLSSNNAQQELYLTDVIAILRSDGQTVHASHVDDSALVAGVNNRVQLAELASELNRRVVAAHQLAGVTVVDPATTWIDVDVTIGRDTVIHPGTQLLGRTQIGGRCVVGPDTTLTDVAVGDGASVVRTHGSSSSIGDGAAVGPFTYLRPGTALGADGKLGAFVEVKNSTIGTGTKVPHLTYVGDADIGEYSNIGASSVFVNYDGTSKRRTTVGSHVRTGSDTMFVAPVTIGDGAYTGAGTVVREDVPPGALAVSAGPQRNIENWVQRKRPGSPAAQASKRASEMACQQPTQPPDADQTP

The test addresses Bifunctional protein GlmU (Mycobacterium tuberculosis (strain ATCC 25618 / H37Rv)) (UniProt P9WMN3). Nature of the test: inhibition of mycobacterial GlmU enzyme – biochemical, glucosamine-1-phosphate acetyltransferase (AID 1376).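 Further: 0% = complete reaction with vehicle and 100% = reaction without substrate.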 To be noted: M. tuberculosis GlmU acetyltransferase enzyme assay; active compounds read high;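 tested at 30 µM in the primary screen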.
Regarding `Cc1cc(N2CCC(C(=O)NC3CCCCC3)CC2)nc(-c2ccccc2)n1`, the inhibition is 13.9% (active).

Take `NC(=O)CSc1nc(-c2ccccc2)nc2c1CCCC2`: the inhibition was -3.87% (inactive).

On to `CCOC(=O)c1cnc(SCC(=O)c2ccc3c(c2)OCCO3)nc1N`, for which the inhibition is -5.31% (inactive).

As to `Cc1ccc([N+](=O)[O-])cc1N(CC(=O)NCC1CCCO1)S(C)(=O)=O` (centres undefined), the inhibition is 1.08% (inactive).

Consider `Cc1cc2c(o1)CC(C)(C)CC2=O`, for which the inhibition is 1.91% (inactive).

Turning to `CCCCn1c(CNC(=O)C23CC4CC(CC(C4)C2)C3)nnc1SC(C)CC` (centres undefined), the inhibition was -3.15% (inactive).

As to `O=C(Nc1ccccc1)c1ccccc1N=Cc1ccccc1O`, the inhibition was -2.01% (inactive).

On to `CC(=O)Nc1cccc(NC(=O)c2ccc([N+](=O)[O-])cc2Cl)c1`, for which the inhibition is -7.61% (inactive).

Turning to `COc1ccc(CNC(=O)c2cnn3c(C(F)F)cc(C)nc23)cc1`, the inhibition was 14.5% (active).

`O=C(Nc1ncc(Cc2cccc(C(F)(F)F)c2)s1)c1ccc(-c2cccc([N+](=O)[O-])c2)o1`: the inhibition was -6.86% (inactive).

Take `COc1ccccc1CNC(=O)CCS(=O)(=O)c1ccc2c(c1)CCCN2C(C)=O`: the inhibition was 15.2% (active).

For `O=C(Cc1cc(=O)[nH][nH]1)N/N=C/C=C/c1ccccc1`, the inhibition was 3.75% (inactive).

Consider `CCOc1ccc(Nc2nc3ccccc3c(=O)s2)cc1`, for which the inhibition was 13.8% (active).

Turning to `O=C(O)C1Cc2ccccc2CN1C(=O)COc1ccc(Br)cc1` (centres undefined), the inhibition is 12.6% (inactive).

For `Cc1ccc(/C=C2\SC(=S)N(/N=C/c3cc([N+](=O)[O-])ccc3O)C2=O)o1`, the inhibition is 46.9% (active).

Regarding `COc1ccc(C(=O)N/C(=C\c2cccc3ccccc23)C(=O)N2CCN(C)CC2)cc1OC`, the inhibition was 0.44% (inactive).

For `O=C(Cc1c[nH]c2ccccc12)Nc1nccs1`, the inhibition was 3.72% (inactive).

Regarding `OC1(CNCc2cn[nH]c2-c2cc3ccccc3o2)CCCCC1`, the inhibition is 14.3% (active).

For the compound `Fc1ccc(OCc2nn3cnnc3s2)cc1`, the inhibition was 18.4% (active).

On to `O=C(/C=C/c1ccco1)Nc1ccccc1C(=O)Nc1cccc(C(=O)O)c1`, for which the inhibition is 3.1% (inactive).

For the compound `Nc1ccc(Cc2ccc(N)c(C(=O)O)c2)cc1C(=O)O`, the inhibition is 7.1% (inactive).

Regarding `C#CC[N+]1(CC#Cc2ccccc2)CCOCC1`, the inhibition was -6.07% (inactive).

In the case of `O=C(NC(=S)NNC(=O)c1ccccc1O)c1cccnc1`, the inhibition was 12.9% (active).

On to `Cc1ccc(N2C(=O)NC(=O)/C(=C/c3ccc(-c4ccc(C(=O)O)c(Cl)c4)o3)C2=O)cc1`, for which the inhibition is 6.82% (inactive).

For the compound `Nc1nc(=S)c2ncn(C3CCCC3)c2[nH]1`, the inhibition is 7.24% (inactive).

For `Cc1ccc(NC(=O)CN2C(=O)N/C(=C/c3ccc(N4CCOCC4)cc3)C2=O)cc1`, the inhibition is -5.18% (inactive).

As to `CCOc1ccc(Br)cc1S(=O)(=O)N1CCCC1`, the inhibition was -3.03% (inactive).

With `CC(=O)CC(c1ccc([N+](=O)[O-])cc1)c1c(O)c2ccccc2oc1=O` (centres undefined), the inhibition was 1.67% (inactive).

As for `COC(=O)C1=C2c3[nH]c4ccccc4c3CCN2C(=O)CC1`, the inhibition was -2.64% (inactive).

Regarding `CCC(C)(C)NC(=O)C(c1ccc(OC)cc1)N(CC1CCCO1)C(=O)CCC(=O)Nc1cc(C)on1` (centres undefined), the inhibition is 5.67% (inactive).

As to `Cc1cnc(C)c(N2CCC(C(=O)NCc3cccs3)CC2)n1`, the inhibition was 2.06% (inactive).

Regarding `Cc1nccn1CCCN1C(=O)OC2(CCCCC2)C1(C)O` (centres undefined), the inhibition is -0.12% (inactive).

`COc1ccc(Nc2cccc(Cl)c2)c(C(=O)O)c1`: the inhibition is 13.1% (active).

Regarding `COc1ccc(/C=N\NC(=O)c2cccc([N+](=O)[O-])c2)cc1Cn1cc([N+](=O)[O-])cn1`, the inhibition is -3.48% (inactive).

In the case of `Nc1ccc(C(=O)O)cc1[N+](=O)[O-]`, the inhibition is -10.2% (inactive).

For `COc1ccc(CNC(=O)CCSCc2cccc(Cl)c2)cc1`, the inhibition is 3.22% (inactive).

`CC1CCC/C(=N/Nc2nc3ccccc3s2)C1` (centres undefined): the inhibition is 1.47% (inactive).

Turning to `CC(C(=O)Nc1ccc(S(=O)(=O)N2CCCCC2)cc1)N1CCN(c2ccccn2)CC1` (centres undefined), the inhibition is 0.72% (inactive).

As for `COc1ccccc1OCC(O)Cn1c(Br)nc2c1c(=O)[nH]c(=O)n2C` (centres undefined), the inhibition is 13.5% (active).

On to `O=C(O)c1cccc(N/N=C/c2cccs2)c1`, for which the inhibition is 4.35% (inactive).

As to `COc1cc2c(cc1NS(=O)(=O)N1CCCC1)oc1ccccc12`, the inhibition was 1.9% (inactive).

As to `N#Cc1cccc(N=c2ssnc2Cl)c1`, the inhibition was -3.05% (inactive).

Regarding `CC(Sc1ncc(C(F)(F)F)cc1Cl)C(=O)NC(N)=O` (centres undefined), the inhibition was -5.25% (inactive).

In the case of `Cc1ccc(C=C2C(=O)c3ccccc3C2=O)o1`, the inhibition was 2.45% (inactive).

Take `CC1=C(C#N)c2nc(N)c(C#N)c(C)c2/C1=C\c1ccc(OCC(=O)O)c(Cl)c1`: the inhibition is 4.55% (inactive).

As to `Cc1cc(C)c(C#N)c(SCC(=O)c2cccs2)n1`, the inhibition is 3.22% (inactive).

As to `COCc1cc(C)nc(SCC(=O)Nc2ccccc2C)c1C#N`, the inhibition is 2.63% (inactive).

As to `CC1=C(C#N)C(=O)NC(=O)/C1=C/c1ccc(-c2ccc(S(N)(=O)=O)cc2)o1`, the inhibition is 14.3% (active).

With `Oc1cccc(C(=S)N2CCCCC2)c1`, the inhibition was -2.56% (inactive).

Take `COc1ccc(Cl)cc1N(C(C)C(=O)NC1CCCC1)S(C)(=O)=O` (centres undefined): the inhibition was -1.06% (inactive).

In the case of `COc1ccc(C(Nc2ccc(S(=O)(=O)NCC3CCCO3)cc2)C(=O)NC(C)(C)C)cc1OC` (centres undefined), the inhibition was -2.66% (inactive).

`O=[N+]([O-])c1cc(CN(CCO)CCO)ccc1O`: the inhibition was 1.38% (inactive).

As for `Cc1nnc(Sc2cc(NCCO)c([N+](=O)[O-])c3nonc23)s1`, the inhibition is 1.7% (inactive).

Turning to `N#C/C(=C\c1ccc(Cl)c([N+](=O)[O-])c1)c1ccccn1`, the inhibition was -1.14% (inactive).

As for `COc1ccc(CNC(=O)Nc2ccc3c(c2)N(C)C(=O)CS3)cc1`, the inhibition is -4.33% (inactive).

For `C/C(=N\OCc1ccc(C#N)cc1)c1cc2ccccc2o1`, the inhibition is 14% (active).

For the compound `O=C(Nc1cccc(N2CCCC2)c1)c1cccs1`, the inhibition is -6.15% (inactive).

`CC1CCN(C(c2nnnn2CCc2ccccc2)C(C)C)CC1` (centres undefined): the inhibition was 2.28% (inactive).

Take `Cc1[nH]c2ccccc2c1C(=O)CSc1nc2ccccc2[nH]1`: the inhibition was 2.48% (inactive).

In the case of `CCOc1ncccc1C(=O)N1CCN(C(c2ccccc2)c2ccccc2)CC1`, the inhibition is 7.04% (inactive).

Regarding `O=C(Nc1ccc(N2CCOCC2)cc1)Nc1ccc2nc(-c3ccco3)c(-c3ccco3)nc2c1`, the inhibition was -3.2% (inactive).

As for `CCSc1nc2ccccc2c(=O)n1C1CCOC(C)(C)C1` (centres undefined), the inhibition is 7.35% (inactive).

Turning to `Cc1ccc(-n2c(C)cc(C(=O)CSc3n[nH]c(N)n3)c2C)cc1`, the inhibition is -7.08% (inactive).

Consider `CNC(=O)c1nnsc1S(=O)(=O)c1ccc(Cl)cc1`, for which the inhibition is 11.5% (inactive).

In the case of `COc1ccc(-c2c(-c3ccc(OCC(=O)NN)cc3O)n[nH]c2C(F)(F)F)cc1`, the inhibition was 13.2% (active).

With `Cc1cc(C)n2nc(SCCOc3ccccc3)nc2n1`, the inhibition was -0.25% (inactive).

Turning to `COc1ccc(O)c(/C=N/Nc2nc3ccccc3[nH]2)c1`, the inhibition is 1.12% (inactive).

Turning to `CCCNC(=S)Nc1ccc(CC(=O)OC)cc1`, the inhibition was -4.55% (inactive).

Turning to `CC1(c2nnc(Cc3ccccc3)o2)CC(c2ccc([N+](=O)[O-])cc2)=NO1` (centres undefined), the inhibition was -2.83% (inactive).

For the compound `O=[N+]([O-])c1c(Nc2ccccn2)cc(Cl)c2nonc12`, the inhibition is -2.44% (inactive).

Consider `COC(=O)Nc1ccc(S(=O)(=O)NCCCCCC(=O)O)cc1`, for which the inhibition is -5.41% (inactive).

Turning to `O=C(Nc1ccc2nc(-c3ccco3)c(-c3ccco3)nc2c1)N1CCCCCC1`, the inhibition is 14.8% (active).

For the compound `CC1(C)Cc2c(C#N)c(N)n(-c3ccccc3)c(=O)c2CO1`, the inhibition is -3.12% (inactive).

For `CCc1cccc(C)c1NC(=S)N(CCN(C)C)C(C)c1ccco1` (centres undefined), the inhibition is -1.5% (inactive).

Turning to `Cc1ccc2c(c1Cl)NC(C(=O)O)C1CC(Sc3ccccc3[N+](=O)[O-])C(Cl)C21` (centres undefined), the inhibition is 4.86% (inactive).

As to `Cc1ccc(OCC(=O)Nc2ccc(S(=O)(=O)N3CCCCC3)cc2)c([N+](=O)[O-])n1`, the inhibition was -4.33% (inactive).

Consider `Cn1cccc1/C=C1/C(=O)NC(=O)N(Cc2ccc(F)cc2)C1=O`, for which the inhibition was -4.26% (inactive).

With `O=C(CCN1CCN(c2ccccc2)CC1)Nc1ccc(Cl)cc1`, the inhibition was 7.38% (inactive).

For the compound `Cc1cc(C(=O)CN2C(=O)C(=O)N(C3CCCC3)C2=O)c(C)n1-c1ccc(F)cc1`, the inhibition was 7.31% (inactive).

As for `Oc1ccc(N=Nc2c(O)ccc3ccccc23)cc1`, the inhibition was 0.98% (inactive).

Regarding `CCOc1ccccc1CN1CCC(CO)(CCOc2ccccc2)CC1`, the inhibition was -6.84% (inactive).

On to `CCc1ccc(NC(=O)CSCCN2C(=O)c3ccccc3C2=O)cc1`, for which the inhibition was -2.41% (inactive).

Consider `O=C(NC12CC3CC(CC(C3)C1)C2)c1cccnc1`, for which the inhibition was 2.68% (inactive).

For `C=CCOc1ccc(Br)cc1/C=N/O`, the inhibition was -4.35% (inactive).

On to `O=C1N=c2ccccc2=C1c1sc(=S)n(NC(=O)c2cccc(O)c2)c1O`, for which the inhibition was -0.24% (inactive).

Take `Cc1cc(C)nc(Sc2ccc(/C=C(\C#N)C(=O)Nc3ccccc3)o2)n1`: the inhibition is -0.9% (inactive).

On to `COc1cc(NC(=O)c2cccs2)c(C(=O)OCC(=O)c2cc(C)n(-c3ccc(F)cc3)c2C)cc1OC`, for which the inhibition is 3.27% (inactive).

For `CCCCN(CC)Cc1ccc(CNC(=S)Nc2cccc(F)c2)o1`, the inhibition was -3.9% (inactive).

As to `COc1ccc(C(=O)CSc2n[nH]c(-c3ccco3)n2)cc1`, the inhibition was 4.52% (inactive).

For the compound `Cc1cccc(-c2c3c(=O)n(C)c(=O)n(C)c3c3cccnn23)c1`, the inhibition is -0.55% (inactive).

As to `CCC(c1ccccc1)c1nnc(NC(=O)c2ccco2)s1` (centres undefined), the inhibition was 4.36% (inactive).

Take `N#Cc1c(-c2ccccc2)nc(SCC(=O)Nc2ccccc2)[nH]c1=O`: the inhibition is 3.28% (inactive).

For the compound `CCOC(=O)c1[nH]c2ccc(OC)cc2c1NC(=O)c1ccc2c(c1)OCO2`, the inhibition was -4.48% (inactive).

Turning to `O=C1/C(=C/c2cccs2)SC(=S)N1NS(=O)(=O)c1ccccc1`, the inhibition is 11.6% (inactive).
